Assay outcomes from PubChem.
The full list was thinned out, with hits kept by preference.
HT1080 IDH1KD tx: toxicity to HT-1080 IDH1 knockdown cells (counter line) | HT-1080 IDH1 knockdown viability, ATP luminescence, 48 h | Potency, µM (highest dose often 46.1 µM), for inactives: top-dose activity, negative = toxicity, actives largely listed as cytotoxic | 360,000 compounds, 2% hits | AID 686971;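 note: potency is the fitted concentration of half-maximal effect; 0% = DMSO wells and -100% = cell-free medium wells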
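After a 2 h attachment period, IDH1KD HT-1080 cells took pin-transferred compound for 48 h at 37 °C; ATP-based luminescence after 10 min room-temperature reagent incubation reported viability.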
TDP1 cell noCPT: qHTS for Inhibitors of human tyrosyl-DNA phosphodiesterase 1 (TDP1): qHTS in cells in absence of CPT; Potency, µM (titrated, usually from 46.2 µM), for inactives: at the top dose activity change, negative = growth inhibition, usual class: inhibitors; 420,000 compounds, 15% hits; DT40 Tdp1-/- hTDP1 cells, no CPT, ATP luminescence, 48 h; note: potency is the fitted concentration of half-maximal effect; nearly all actives have a fitted effect of over 55% in size
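Compound effects on proliferation are scored in DT40 Tdp1-/-;hTDP1 cells in the absence of CPT. ATP levels (CellTiter-Glo luminescence) are recorded after a ≥48 hr, 37 °C incubation.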
TDP1 cell CPT: growth inhibition of DT40 Tdp1-/-;hTDP1 cells with camptothecin (screen for TDP1 inhibitors) | chicken DT40 Tdp1-/-;hTDP1 cells + 20 nM CPT, ATP luminescence, 48 h | Potency, µM (highest dose often 46.2 µM), for the others: top-dose activity change, negative = growth inhibition, hits mostly inhibitors | 420,000 compounds, 12% hits | AID 686979; note: potency is the fitted concentration of half-maximal effect; nearly all actives have a fitted effect of over 55% in size
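Cell growth measured by CellTiter-Glo luminescence after a minimum 48 h, 37 C compound exposure with 20 nM CPT in Tdp1-knockout DT40 cells stably expressing hTDP1, seeded 400/well; qHTS titration format.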
HT1080-NT tox: kills 2HG-producing HT-1080-NT fibrosarcoma cells; HT-1080-NT fibrosarcoma viability, CellTiter-Glo ATP luminescence, 48 h; Potency, µM (titrated, usually from 46.1 µM), without a hit: at the highest dose activity, negative = less viability, usual class: cytotoxic; 360,000 compounds, 1.6% hits; AID 686970;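 note: NT is the 2HG producing partner of a matched IDH1 knockdown line; potency is the fitted concentration of half-maximal effect; 0% = DMSO-treated cells and -100% = media-only wells without cells; nearly all actives have a fitted effect of over 55% in size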
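Viability by CellTiter-Glo luminescence after 48 h compound exposure at 37C of HT-1080-NT cells (750/well, RPMI, 5% FBS). % activity scaled between DMSO wells and medium-only wells, then curve-fitted and categorized by curve class.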
IL1B secr inh: inflammasome signaling inhibition, IL-1 beta readout | THP-1 LPS/ATP IL-1B secretion, AlphaLISA, 16 h; hits give low values | activity change, % at 57.5 µM | 360,000 compounds, 4.7% hits; in the data active = activity change below about -50%; inconclusive = mostly about -30% to -49%
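THP-1 cells pretreated 1 hr with compounds (up to 57.5 uM final), then stimulated with LPS (250 ng/mL final) plus ATP (1.25 mM final); secreted IL-1B measured by AlphaLISA after 16 hr, decreased signal indicating inhibition.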
ALOX12 inh: blocks human arachidonate 12S-lipoxygenase; purified 12hLO, xylenol orange hydroperoxide absorbance; P18054; Potency, µM (highest dose often 108 µM), for the others: at the top dose activity change, negative = inhibition, hits mostly inhibitors; 580,000 compounds, 1.1% hits; note: potency is the fitted concentration of half-maximal effect
Target sequence (P18054 whole entry, looked up): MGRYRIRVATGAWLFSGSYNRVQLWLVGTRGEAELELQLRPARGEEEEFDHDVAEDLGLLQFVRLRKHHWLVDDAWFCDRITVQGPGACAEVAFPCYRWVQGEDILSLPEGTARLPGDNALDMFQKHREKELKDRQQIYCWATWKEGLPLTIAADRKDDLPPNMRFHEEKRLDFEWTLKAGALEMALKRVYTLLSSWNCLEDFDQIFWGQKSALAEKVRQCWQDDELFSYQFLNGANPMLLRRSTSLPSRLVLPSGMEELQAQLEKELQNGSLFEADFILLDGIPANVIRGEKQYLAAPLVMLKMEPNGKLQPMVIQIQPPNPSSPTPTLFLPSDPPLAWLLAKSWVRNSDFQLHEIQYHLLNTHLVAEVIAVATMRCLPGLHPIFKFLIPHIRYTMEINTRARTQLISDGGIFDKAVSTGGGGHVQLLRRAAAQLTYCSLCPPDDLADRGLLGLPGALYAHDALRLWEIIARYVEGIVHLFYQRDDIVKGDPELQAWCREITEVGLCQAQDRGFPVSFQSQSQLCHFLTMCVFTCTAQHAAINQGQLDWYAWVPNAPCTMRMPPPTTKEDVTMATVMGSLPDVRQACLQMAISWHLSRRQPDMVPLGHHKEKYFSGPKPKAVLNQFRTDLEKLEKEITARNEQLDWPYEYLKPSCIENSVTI
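Purified human 12hLO at 150 nM in 25 mM Hepes, 0.01% Triton X-100, pH 7.0, preincubated 15 min at room temperature with compound. Reaction started with 40 uM arachidonic acid, 30 min at room temperature. Hydroperoxide measured by Fe-xylenol orange, 573/405 nm absorbance ratio.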
Numbers without * were called inactive; [ ] = remark or other dose. Unless noted, calls come from the whole dose curve; as a rule, active = well fitted curve in the direction sought with a large enough effect; inconclusive = small, poorly fitted or top-dose-only effect, or another doubt; inactive = no such curve, though single readings can be large; an effect the other way counts as inactive or inconclusive. Unless noted, % is set by controls: 0 for no effect and ±100 for the full control effect.

`COc1cc(C(C)=O)ccc1OCC(=O)OCc1ccc2c(c1)OCO2` gave ALOX12 inh 6%.
For O=C1N/C(=C/c2ccc(Br)cc2)C(O)=C1C=NCc1ccccc1 the results were HT1080 IDH1KD tx inconclusive, TDP1 cell noCPT 2.3µM*, TDP1 cell CPT 2.9µM*, HT1080-NT tox inconclusive, IL1B secr inh 11 and ALOX12 inh 0%.
For O=C(c1ccc(-c2ccccc2)cc1)N1CCN(c2ccc3c(c2)C2CC3CCN2C(=O)OCc2ccccc2)CC1 (stereo unspecified) the results were HT1080 IDH1KD tx -6%, TDP1 cell noCPT inconclusive, TDP1 cell CPT inconclusive, HT1080-NT tox 2%, IL1B secr inh -8 and ALOX12 inh -16%.
`COc1ccc(/C=N\NC(=O)c2ccccc2Cl)cc1COc1c(F)c(F)c(F)c(F)c1F` gave HT1080 IDH1KD tx inconclusive, TDP1 cell noCPT -6%, TDP1 cell CPT 14%, HT1080-NT tox -13%, IL1B secr inh inactive and ALOX12 inh 10%.
For O=C1C(n2ccc3ccccc32)c2ccccc2N1Cc1ccc(C(F)(F)F)cc1 (stereo unspecified) the results were ALOX12 inh 32µM*.
For CC1=C(C(=O)N(C(C)C)C(C)C)CC(CC(=O)NC2CCCCC2)C(=O)N1Cc1ccc(C(C)(C)C)cc1 (stereo unspecified) the results were HT1080 IDH1KD tx inconclusive, TDP1 cell noCPT 21µM*, TDP1 cell CPT 15µM*, HT1080-NT tox inconclusive, IL1B secr inh -30 and ALOX12 inh 0%.
For CSc1ccccc1C(=O)NC(C)(C)C the results were ALOX12 inh 6%.
Screening COc1cccc(/C=N/Nc2ccc(S(=O)(=O)O)cc2)c1O returned HT1080 IDH1KD tx 0%, TDP1 cell noCPT 5%, TDP1 cell CPT 2%, HT1080-NT tox 11%, IL1B secr inh 9 and ALOX12 inh -26%.
Cn1c(CCCOc2ccc(Cl)cc2Cl)nnc1SCC(=O)Nc1cccc(F)c1 was read as HT1080 IDH1KD tx -24%, TDP1 cell noCPT inconclusive, TDP1 cell CPT inconclusive, HT1080-NT tox inconclusive, IL1B secr inh -16 and ALOX12 inh 7%.
Screening Cc1cccc(NC(=O)CNC(=O)c2nccnc2N)c1C returned ALOX12 inh -26%.
For Cc1ccc(SCC(=O)Nc2nnc(-c3ccco3)o2)cc1 the results were HT1080 IDH1KD tx -9%, TDP1 cell noCPT 29µM*, TDP1 cell CPT -6%, HT1080-NT tox -3%, IL1B secr inh 13 and ALOX12 inh -11%.
CSc1ccccc1C(=O)OC(C)C(=O)c1ccc(C(C)(C)C)cc1 (stereo unspecified) was read as ALOX12 inh 36%.
Screening NC(CCc1ccccc1)c1csc(NC(=O)Nc2cccc(Cl)c2)n1 (stereo unspecified) returned HT1080 IDH1KD tx inconclusive, TDP1 cell noCPT 23µM*, TDP1 cell CPT 26µM*, HT1080-NT tox inconclusive, IL1B secr inh -61* and ALOX12 inh inconclusive.
Screening CC1CN(C(=O)Nc2ccc(C(=O)NCc3ccccc3F)cc2)c2ccccc2S1 (stereo unspecified) returned TDP1 cell noCPT 15µM*, TDP1 cell CPT 23µM* and ALOX12 inh -1%.
Screening Cc1c(CN2CCCC(C(=O)Nc3cccc(-n4cccn4)c3)C2)cnn1C (stereo unspecified) returned HT1080 IDH1KD tx 3%, TDP1 cell noCPT -6%, TDP1 cell CPT -11%, HT1080-NT tox -2%, IL1B secr inh 1 and ALOX12 inh 1%.
`CC(C)c1ccc(CN2CCN(C(=O)CSc3nnnn3C3CC3)CC2)cc1` gave HT1080 IDH1KD tx -4%, TDP1 cell noCPT 12µM*, TDP1 cell CPT inconclusive, HT1080-NT tox inconclusive, IL1B secr inh inconclusive and ALOX12 inh -2%.
`Cc1ccc(S(=O)(=O)NC(C(=O)Oc2ccc3c(C(F)(F)F)cc(=O)oc3c2)c2ccccc2)cc1` (stereo unspecified) gave HT1080 IDH1KD tx 20%, TDP1 cell noCPT -17%, TDP1 cell CPT -15%, HT1080-NT tox 20%, IL1B secr inh 10 and ALOX12 inh 50µM*.
For Cc1oc2ccc(O)c(CN3CCOCC3)c2c1C(=O)Nc1ccccc1 the results were TDP1 cell noCPT -4%, TDP1 cell CPT -15% and ALOX12 inh -17%.
Screening Cc1noc(/C=C\c2ccc(S(=O)(=O)N3CCCCC3C)cc2)c1NC(=O)C1CC1 (stereo unspecified) returned ALOX12 inh -11%.
For Cc1oc(-c2ccccc2)nc1CC(=O)Nc1cc(Cl)ccc1F the results were ALOX12 inh -61%.
`O=C(/C=C/c1ccccc1O)c1ccccc1Cl` gave ALOX12 inh -43%.
For O=C1CC(=C2c3ccccc3-c3ccccc32)C(=O)N1CCCCN1CCN(c2ccccc2)CC1 the results were HT1080 IDH1KD tx inconclusive, TDP1 cell noCPT 16µM*, TDP1 cell CPT 18µM*, HT1080-NT tox inconclusive and IL1B secr inh -26.
Screening Cc1ccc2c(c1)nc1n2[C@@H](CNS(C)(=O)=O)COC1 returned ALOX12 inh 77%[176 µM].
COc1ccc(-n2nnnc2SCC(=O)c2ccc3c(c2)OCCO3)c(OC)c1 was read as HT1080 IDH1KD tx 23%, TDP1 cell noCPT 13µM*, TDP1 cell CPT inconclusive, HT1080-NT tox 7%, IL1B secr inh -2 and ALOX12 inh -1%.
For CCC(=O)c1cccc(-c2ccccc2)c1CC the results were HT1080 IDH1KD tx -7%, TDP1 cell noCPT -16%, TDP1 cell CPT 5%, HT1080-NT tox -18%, IL1B secr inh -69* and ALOX12 inh -2%.
For COc1ccc(CN(C(C)=O)c2ccccc2C(=O)O)cc1 the results were HT1080 IDH1KD tx 17%, TDP1 cell noCPT 26%, TDP1 cell CPT 0%, HT1080-NT tox 10%, IL1B secr inh 0 and ALOX12 inh 8%.
Screening CC(C)CCNC(=O)CCC1CCN(S(=O)(=O)c2cccc(F)c2)CC1 returned ALOX12 inh 7%.
Screening O=C(Nc1ccc(N2CCCCCC2)cc1)c1cccc(S(=O)(=O)N2CCOCC2)c1 returned HT1080 IDH1KD tx inconclusive, TDP1 cell noCPT 4.1µM*, TDP1 cell CPT 7.3µM*, HT1080-NT tox -14%, IL1B secr inh -3 and ALOX12 inh inconclusive.
